Tests used:
Experiment in all cases: log2 ratio of Biotin-Ahx-Ub-VS probe labelling (fragment/DMSO); higher = less target engagement (more negative = stronger competition), active = hit call of the paper (q ≤ 0.05, log2 ratio ≤ -1)
Conditions in all cases: compound concentration: 200 uM; treatment time: 3 h
ALG13 = biological target: T1, ALG13 (UniProt Q9NP73)
T1 sequence (whole entry): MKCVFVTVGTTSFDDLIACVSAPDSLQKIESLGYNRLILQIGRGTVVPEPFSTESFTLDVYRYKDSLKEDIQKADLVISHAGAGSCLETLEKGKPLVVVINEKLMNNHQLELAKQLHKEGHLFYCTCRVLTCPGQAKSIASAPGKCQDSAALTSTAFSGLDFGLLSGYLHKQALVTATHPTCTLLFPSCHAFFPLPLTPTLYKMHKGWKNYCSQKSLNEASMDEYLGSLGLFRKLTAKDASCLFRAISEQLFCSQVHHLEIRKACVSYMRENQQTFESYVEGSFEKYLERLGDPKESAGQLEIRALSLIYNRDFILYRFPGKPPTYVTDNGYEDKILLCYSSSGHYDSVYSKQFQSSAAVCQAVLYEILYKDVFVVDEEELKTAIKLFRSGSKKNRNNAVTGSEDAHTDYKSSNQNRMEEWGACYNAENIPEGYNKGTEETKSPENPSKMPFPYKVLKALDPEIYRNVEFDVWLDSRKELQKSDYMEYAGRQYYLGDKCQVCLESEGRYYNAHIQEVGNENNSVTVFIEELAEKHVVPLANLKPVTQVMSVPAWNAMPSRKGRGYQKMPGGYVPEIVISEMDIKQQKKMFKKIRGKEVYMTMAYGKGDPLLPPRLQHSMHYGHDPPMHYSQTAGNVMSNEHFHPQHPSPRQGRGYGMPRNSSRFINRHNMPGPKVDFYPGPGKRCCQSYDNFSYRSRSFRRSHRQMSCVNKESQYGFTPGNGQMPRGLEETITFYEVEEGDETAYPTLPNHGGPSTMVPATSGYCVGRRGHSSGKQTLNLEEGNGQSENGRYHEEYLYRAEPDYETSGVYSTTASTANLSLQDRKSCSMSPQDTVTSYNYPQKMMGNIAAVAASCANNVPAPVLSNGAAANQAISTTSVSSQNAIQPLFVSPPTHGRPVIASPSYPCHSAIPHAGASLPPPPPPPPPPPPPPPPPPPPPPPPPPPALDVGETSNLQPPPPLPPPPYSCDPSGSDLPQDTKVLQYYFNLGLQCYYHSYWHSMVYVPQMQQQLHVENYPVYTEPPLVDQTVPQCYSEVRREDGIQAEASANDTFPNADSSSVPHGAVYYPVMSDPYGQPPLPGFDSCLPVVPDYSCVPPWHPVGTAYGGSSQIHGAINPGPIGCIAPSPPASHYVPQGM
Procedure, shortened: (§1)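 Fragment (200 µM) or vehicle was incubated for 3 h with triplicate HEK293T lysate samples of 495 µg, which were then treated with Biotin-Ahx-Ub-VS at 0.5 µM final for 1 h. Labelled DUBs were enriched on NeutrAvidin, digested with LysC and trypsin, and analysed by diaPASEF LC-MS/MS. Values are average log2 fragment/vehicle ratios from an unpaired t-test on global-median-normalised Spectronaut label-free quantities, using proteins with ≥2 unique peptides.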

ATXN3 = ATXN3 (UniProt P54252)
Procedure, shortened: as §1

BAP1 = biological target: T2, BAP1 (UniProt Q92560)
T2 sequence (whole entry): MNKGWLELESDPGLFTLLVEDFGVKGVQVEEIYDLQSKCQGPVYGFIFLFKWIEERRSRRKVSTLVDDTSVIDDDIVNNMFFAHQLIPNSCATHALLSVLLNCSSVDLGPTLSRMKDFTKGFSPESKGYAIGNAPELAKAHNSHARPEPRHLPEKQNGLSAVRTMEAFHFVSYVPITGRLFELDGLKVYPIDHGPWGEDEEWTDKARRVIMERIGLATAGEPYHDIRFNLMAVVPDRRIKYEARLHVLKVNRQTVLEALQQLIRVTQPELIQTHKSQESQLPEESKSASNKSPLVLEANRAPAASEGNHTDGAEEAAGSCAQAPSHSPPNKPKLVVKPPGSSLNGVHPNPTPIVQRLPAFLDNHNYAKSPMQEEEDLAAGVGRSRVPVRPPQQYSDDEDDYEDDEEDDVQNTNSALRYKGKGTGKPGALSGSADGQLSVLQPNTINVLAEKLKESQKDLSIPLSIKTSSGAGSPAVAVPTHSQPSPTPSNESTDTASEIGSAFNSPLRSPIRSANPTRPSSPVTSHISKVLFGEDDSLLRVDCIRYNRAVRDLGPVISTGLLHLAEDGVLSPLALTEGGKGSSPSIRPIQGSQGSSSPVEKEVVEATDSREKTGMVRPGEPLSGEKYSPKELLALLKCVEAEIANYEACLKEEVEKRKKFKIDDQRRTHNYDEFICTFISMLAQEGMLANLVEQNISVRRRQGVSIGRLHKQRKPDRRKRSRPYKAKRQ
Procedure, shortened: as §1

EIF3F = EIF3F (UniProt O00303)
Procedure, shortened: as §1

EIF3H = EIF3H (UniProt O15372)
Procedure, shortened: as §1

FAM105A = biological target: T3, FAM105A (UniProt Q9NUU6)
T3 sequence (whole entry): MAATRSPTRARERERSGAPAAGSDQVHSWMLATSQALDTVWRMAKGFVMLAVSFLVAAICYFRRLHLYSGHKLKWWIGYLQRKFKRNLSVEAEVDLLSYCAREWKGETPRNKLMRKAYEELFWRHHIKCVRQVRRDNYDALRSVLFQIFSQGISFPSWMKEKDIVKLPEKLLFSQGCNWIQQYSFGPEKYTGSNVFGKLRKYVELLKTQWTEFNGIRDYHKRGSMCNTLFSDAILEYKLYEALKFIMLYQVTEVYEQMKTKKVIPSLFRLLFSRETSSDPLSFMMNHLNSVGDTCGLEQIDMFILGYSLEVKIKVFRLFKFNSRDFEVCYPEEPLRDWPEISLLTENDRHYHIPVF
Procedure, shortened: as §1

OTUB1 = OTUB1 (UniProt Q96FW1)
Procedure, shortened: as §1

OTUD4 = biological target: T4, OTUD4 (UniProt Q01804)
T4 sequence (whole entry): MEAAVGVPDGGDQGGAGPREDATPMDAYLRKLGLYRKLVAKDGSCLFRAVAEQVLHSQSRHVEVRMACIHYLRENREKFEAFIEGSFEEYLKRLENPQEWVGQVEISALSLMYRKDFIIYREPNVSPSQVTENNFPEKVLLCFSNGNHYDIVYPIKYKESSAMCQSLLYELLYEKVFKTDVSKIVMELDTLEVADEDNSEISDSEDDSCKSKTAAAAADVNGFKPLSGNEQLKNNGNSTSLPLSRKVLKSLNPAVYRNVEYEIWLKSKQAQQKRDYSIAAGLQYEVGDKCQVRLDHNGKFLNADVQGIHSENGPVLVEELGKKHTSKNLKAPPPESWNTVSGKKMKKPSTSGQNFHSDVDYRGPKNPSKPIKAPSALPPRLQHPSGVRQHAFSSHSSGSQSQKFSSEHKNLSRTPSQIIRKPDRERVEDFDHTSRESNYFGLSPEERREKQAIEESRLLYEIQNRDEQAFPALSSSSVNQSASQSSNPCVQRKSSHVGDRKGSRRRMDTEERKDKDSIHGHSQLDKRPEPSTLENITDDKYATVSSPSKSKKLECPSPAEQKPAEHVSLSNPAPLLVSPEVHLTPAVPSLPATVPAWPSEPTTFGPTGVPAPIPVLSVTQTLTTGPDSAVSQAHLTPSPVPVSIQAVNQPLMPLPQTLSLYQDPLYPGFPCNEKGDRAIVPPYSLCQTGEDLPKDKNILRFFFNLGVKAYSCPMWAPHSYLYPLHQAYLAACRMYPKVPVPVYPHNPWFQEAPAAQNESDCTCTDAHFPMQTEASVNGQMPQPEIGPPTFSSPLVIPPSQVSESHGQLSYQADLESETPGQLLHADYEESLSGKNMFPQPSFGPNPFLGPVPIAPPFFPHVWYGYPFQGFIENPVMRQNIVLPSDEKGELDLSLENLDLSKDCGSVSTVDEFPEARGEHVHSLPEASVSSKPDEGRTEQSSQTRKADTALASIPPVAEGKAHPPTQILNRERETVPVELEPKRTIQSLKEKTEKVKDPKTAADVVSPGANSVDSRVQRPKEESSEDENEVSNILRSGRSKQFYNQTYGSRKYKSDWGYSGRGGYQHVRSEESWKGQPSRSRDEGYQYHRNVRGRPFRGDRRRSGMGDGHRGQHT
Procedure, shortened: as §1

OTUD5 = biological target: T5, OTUD5 (UniProt Q96G74)
T5 sequence (whole entry): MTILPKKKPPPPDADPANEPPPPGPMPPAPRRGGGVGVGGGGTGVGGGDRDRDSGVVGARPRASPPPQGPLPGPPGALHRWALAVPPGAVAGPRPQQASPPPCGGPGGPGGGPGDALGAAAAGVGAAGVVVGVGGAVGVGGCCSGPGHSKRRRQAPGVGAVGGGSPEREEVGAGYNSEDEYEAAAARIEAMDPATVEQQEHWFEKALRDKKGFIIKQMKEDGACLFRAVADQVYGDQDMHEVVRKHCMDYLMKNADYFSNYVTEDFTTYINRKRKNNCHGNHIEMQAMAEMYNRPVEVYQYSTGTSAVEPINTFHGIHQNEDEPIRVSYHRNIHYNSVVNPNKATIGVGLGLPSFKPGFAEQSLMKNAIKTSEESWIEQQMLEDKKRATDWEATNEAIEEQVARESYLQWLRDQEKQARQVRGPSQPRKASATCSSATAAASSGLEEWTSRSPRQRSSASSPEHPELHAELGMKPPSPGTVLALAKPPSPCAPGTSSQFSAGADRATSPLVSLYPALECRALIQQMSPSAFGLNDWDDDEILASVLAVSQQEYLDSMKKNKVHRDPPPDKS
Procedure, shortened: as §1

Measured: log2 ratio of Biotin-Ahx-Ub-VS probe labelling

EIF3F, sequence (O00303 whole entry): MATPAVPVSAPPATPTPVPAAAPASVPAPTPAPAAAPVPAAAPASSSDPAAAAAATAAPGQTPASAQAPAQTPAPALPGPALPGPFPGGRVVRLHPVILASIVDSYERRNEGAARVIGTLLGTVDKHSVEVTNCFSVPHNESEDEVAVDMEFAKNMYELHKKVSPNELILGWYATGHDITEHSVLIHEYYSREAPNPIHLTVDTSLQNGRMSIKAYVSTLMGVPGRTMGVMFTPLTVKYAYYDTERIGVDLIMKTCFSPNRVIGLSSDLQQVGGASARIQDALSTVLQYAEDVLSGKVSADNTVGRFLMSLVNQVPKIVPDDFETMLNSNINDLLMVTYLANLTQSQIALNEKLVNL
ATXN3, sequence (P54252 whole entry): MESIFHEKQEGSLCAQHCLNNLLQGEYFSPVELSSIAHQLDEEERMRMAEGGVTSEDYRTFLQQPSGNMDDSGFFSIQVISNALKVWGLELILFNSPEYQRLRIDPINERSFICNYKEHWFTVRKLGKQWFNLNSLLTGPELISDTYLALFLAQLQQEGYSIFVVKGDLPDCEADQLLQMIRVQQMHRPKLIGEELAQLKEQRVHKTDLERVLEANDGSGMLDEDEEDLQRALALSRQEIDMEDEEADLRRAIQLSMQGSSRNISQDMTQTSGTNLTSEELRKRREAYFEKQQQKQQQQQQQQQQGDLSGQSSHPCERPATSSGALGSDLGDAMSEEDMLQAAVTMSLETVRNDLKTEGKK
EIF3H, sequence (O15372 whole entry): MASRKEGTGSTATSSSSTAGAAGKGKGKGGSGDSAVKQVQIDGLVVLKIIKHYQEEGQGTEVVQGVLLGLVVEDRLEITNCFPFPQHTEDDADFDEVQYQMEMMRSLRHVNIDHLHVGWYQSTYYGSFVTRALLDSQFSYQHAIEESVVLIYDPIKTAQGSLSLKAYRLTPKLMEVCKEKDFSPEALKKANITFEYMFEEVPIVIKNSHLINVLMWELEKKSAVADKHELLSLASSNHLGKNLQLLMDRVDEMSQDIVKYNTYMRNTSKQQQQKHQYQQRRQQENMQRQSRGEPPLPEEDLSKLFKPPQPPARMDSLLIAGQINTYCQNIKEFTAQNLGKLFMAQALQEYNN
OTUB1, sequence (Q96FW1 whole entry): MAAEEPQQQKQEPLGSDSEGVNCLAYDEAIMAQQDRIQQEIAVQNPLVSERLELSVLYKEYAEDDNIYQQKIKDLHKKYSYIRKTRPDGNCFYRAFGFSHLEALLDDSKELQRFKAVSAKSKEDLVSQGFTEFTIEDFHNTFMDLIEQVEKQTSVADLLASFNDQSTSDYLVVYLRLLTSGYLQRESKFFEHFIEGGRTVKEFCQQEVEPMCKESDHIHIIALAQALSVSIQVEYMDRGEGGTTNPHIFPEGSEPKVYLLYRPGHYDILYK

O=C(CCl)NCc1cccc(F)c1
inactive: ALG13 -0.54 | ATXN3 -0.297 | EIF3F -0.186 | EIF3H 0.138 | FAM105A 0.303 | OTUB1 -0.181 | OTUD4 -0.316 | OTUD5 -0.429
active: BAP1 -2.76

Source: the supplement of paper PMC11732987, “Enantioselective OTUD7B fragment discovery through chemoproteomics screening and high-throughput optimisation” (Communications Chemistry, 2025)
